# Measurements taken from ChEMBL document CHEMBL4888484, “Replenishing the malaria drug discovery pipeline: Screening and hit evaluation of the MMV Hit Generation Library 1 (HGL1) against asexual blood stage Plasmodium falciparum ,using a nano luciferase reporter read-out” (2022).
# The campaign covered roughly 4,800 compounds. About 420 (8.8%) showed an effect of 50% or more. The sample as a whole holds a higher share of strong results than the screen did.
# Test system: Plasmodium falciparum
# Test: Confirmatory screen in NF54 nanoGlo assay, in single point, at 2uM, 72h
# Type: functional, Erythrocyte
# Settings: timepoint 72 hour
row,Structure (SMILES),% Inhibition [%]
1,O=C(O)c1nccc(C(F)(F)F)c1Cl,-19
2,CN(Cc1cc(C(F)(F)F)ccc1Cl)[C@H]1CCc2nn(C)c(=O)n2CC1,-8
3,Cc1cc(C)n(S(=O)(=O)c2ccc3c(c2)OCCO3)n1,-3
4,O=C(Nc1cnc(-n2ccnc2)nc1)C(c1ccccc1)c1ccccc1,36
5,Cc1onc(C(=O)N2CCC3(CC2)CC[C@]3(C)O)c1Cn1cccn1,-6
6,c1ccc(C2=NN(c3ccc(-c4cc(-c5ccccc5)[n+](-c5ccccc5)c(-c5ccccc5)c4)cc3)[C@H](c3ccccc3)C2)cc1,94
7,Cc1nn(C)cc1-c1cc(C(F)(F)F)nc(N2CCOCC2)n1,-5
8,CN(C)CCCNCc1ccccc1F,-2
9,N[C@H]1C[C@@H](c2cc(N3CCN(C4CCCCC4)CC3)nc(N3CCCC3)n2)C1,44
10,CCCCN(CC)CCNC(=O)C1CCN(C2=NS(=O)(=O)C(c3ccc(OC)cc3)=C2C)CC1,32
11,O=c1nc2n(nc1-c1ccccc1)C1(CCC1)Nc1ccccc1-2,74
12,CCOc1ccc(NC(=O)c2ccc3c(c2)N(CC)[C@@H]2CCCCN2C3=O)cc1,7
13,CN(C)c1ccc(-c2nc([C@H]3CCOC3)cs2)cc1,6
14,CC1CN(C(=O)Cn2nnc3ccccc3c2=O)CC1N(C)C (stereo not drawn),-4
15,Cc1nc([C@H](C)NC(=O)c2ccc(S(C)(=O)=O)cc2)cs1,3
16,COC[C@@H]1CCCN1c1ccc2c(c1)CNCC(=O)N1CC[C@@H](CC(=O)NCCN3CCOCC3)[C@@H](/C=C/CO2)C1,-13
17,Fc1cccc(-n2nc(-c3ccccc3F)cc2-c2ccccc2F)c1,-6
18,O=C1NC(=O)[C@]2(CCOc3ccc(F)cc32)N1,-3
19,COc1ccc(N(C(=O)c2ccccc2)C2CC(C)N(C(=O)c3ccccc3)c3cc(OC)c(OC)cc32)cc1OC (stereo not drawn),-1
20,COCc1cc(C(=O)N[C@H](c2ccccc2)C2CCOCC2)no1,0
21,NS(=O)(=O)c1ccc(-c2noc(C3(c4cccc(F)c4)CCC3)n2)cc1,-9
22,COc1ccc(-c2nn(-c3ccccc3)c(O)c2C(c2ccc(C(=O)O)cc2)c2c(-c3ccc(OC)cc3)nn(-c3ccccc3)c2O)cc1,2
23,COc1cccc(Oc2nc(N3CCN(C)CC3)nc3c2CN(C(=O)Nc2ccccc2)CC3)c1,5
24,Cc1nc2cc(F)ccc2cc1C(=O)N1CCN(S(=O)(=O)c2ccc(Br)cc2)CC1,0
25,O=S(=O)(N[C@H](c1nccs1)C1CC1)c1c(F)cccc1Cl,0

row,Structure (SMILES),% Inhibition [%]
1,COc1ccc(N2CCN(c3nc(-c4ccccc4)cs3)CC2)cc1,-6
2,Cc1ccc(NC(=O)CN2CCC3(CC2)NC(c2ccc(OC(F)(F)F)cc2)=NO3)c(C)c1,-5
3,CN(C)Cc1cn(C[C@H]2C[C@@H](NC(=O)Nc3ccc4c(c3)OCCO4)[C@H](O)[C@@H]2O)nn1,0
4,CCOc1cccc(-c2ccc3nc(-c4cccc(OC)c4)c(CCC(=O)NCCN4CCCC4)n3c2)c1,61
5,COc1ccc(C)cc1NC(=O)C[C@H]1CCN(S(C)(=O)=O)C1,0
6,COc1ccc(S(=O)(=O)Nc2c(C)ccc3nsnc23)cc1OC,4
7,O=C(c1cccc(C(=O)N2CCN(C(c3ccccc3)c3ccccc3)CC2)c1)N1CCN(C(c2ccccc2)c2ccccc2)CC1,63
8,O=S(=O)(c1cccc(Cl)c1)N1CCc2nc(N3CCCCC3)nc(Oc3ccccc3)c2C1,73
9,CN(C(=O)c1ccc(OCC(F)(F)F)nc1)C1(C#N)CCC1,2
10,CCCN1CC(=O)N(c2ccc(C)cc2)[C@@H]2CS(=O)(=O)C[C@@H]21,4
11,COc1cccc(CCC(=O)N2CCN3CCC2C3)c1F (stereo not drawn),-15
12,Cc1ccc(C(=O)Nc2cc3c4c(c2)C2CCCC2CN4CC2CCCC32)cc1 (stereo not drawn),60
13,Cn1ccnc1C1CC(NC(=O)c2cc3c(s2)CCC3)CCO1 (stereo not drawn),0
14,CC(C)CCNC(=O)c1cnn2c3c(cnc12)CCCC3,-6
15,Cc1cc(C)n2c(=O)c3ccccc3nc2c1C#N,-5
16,Cc1ccc(C2=NC3(CCCC3)NC2=O)cc1,3
17,Cc1cc(-c2ccccc2)cc(-c2ccccc2)c1-c1cc(-c2ccccc2)cc(-c2ccccc2)n1,-10
18,COc1ccc(C(=O)Cn2nc(C)cc2C)cc1,-4
19,Cc1ccc(CNC(=O)c2csnn2)n1C,-1
20,N=C(Cc1ccccc1)NOC(=O)c1cccc2ccccc12,-11
21,c1ccc2oc(N3CCCCCCC3)nc2c1,-5
22,Cc1cc(N)n(-c2nc(-c3ccccc3)cc(=O)[nH]2)n1,1
23,CN(C(=O)C1C(C(=O)O)C1(C)C)c1ccccc1OC(F)F (stereo not drawn),-2
24,Cc1noc(C)c1CC(=O)Nc1cccc(-c2nnco2)c1,3
25,N#Cc1ccc(CNc2ccccc2OCC(F)F)o1,-10

row,Structure (SMILES),% Inhibition [%]
1,Cc1nc(C(=O)Nc2[nH]c(=O)ncc2F)c(-c2ccccc2)o1,85
2,O=C(Nc1nc(Cc2ccccc2)cs1)C1CCOCC1,2
3,Cc1cc(=O)[nH]c(-n2nc(C3CC3)cc2NC(=O)c2ccc(C(C)(C)C)cc2)n1,57
4,CN(C(=O)C(C)(C)Nc1ncc(C(F)(F)F)cc1Cl)c1ccc(Cl)cc1,35
5,Cc1cc(C(=O)Nc2cc(Br)c(=O)n(C)c2)no1,-14
6,O=C(Cn1cnc2cc3c(cc21)OCCCO3)N1CCc2ccccc21,0
7,O=C(c1ccccc1)n1c(=O)n(C(=O)c2ccccc2)c2ccccc21,6
8,Cn1ccc(NC(=O)C(=O)N2CC[C@H](c3ccco3)C2)n1,-1
9,COc1ccc2nc(N3CN(Cc4ccccc4)CN(c4nc5ccc(OC)cc5s4)C3)sc2c1,3
10,COc1ccc(Cl)cc1C(=O)Nc1cc(C2CC2)nn1-c1nc(C)cc(=O)[nH]1,66
11,CCn1cc(C)c(C(=O)O)c1CC(=O)NCc1ccc(F)cc1,-12
12,CCO[C@@H](C)C(=O)Nc1n[nH]c(Cc2cccc(F)c2)n1,-1
13,Cc1ccc(NC(=O)c2c(C)nc3sc(C(=O)NCc4ccccc4)c(N)c3c2-c2ccccc2Cl)c(C)c1,77
14,C1=CCC(c2nc(-c3cnccn3)no2)C1,-6
15,O=C(Nc1cc(N2CCCS2(=O)=O)ccc1O)c1cccc(Oc2cccc(C(F)(F)F)c2)c1,100
16,Cc1cccc(NC(=O)C(=O)N(C)[C@H]2CCCc3c2cnn3C)c1F,-17
17,NS(=O)(=O)Cc1ccc(CNc2ccc3ccc(F)cc3n2)cc1,3
18,CCC[C@]1(C)NC(=O)N(c2csc(-c3ccccc3)n2)C1=O,-3
19,Oc1ccc2ncccc2c1[C@@H](Nc1ccccn1)c1cccc(Br)c1,67
20,S=c1cc(-c2ccccc2)n(Cc2ccco2)c2c1CCCC2,38
21,CC(=O)N1CCc2cc(-c3ccc(C(=O)NCCC(C)C)cc3)ccc21,2
22,C[n+]1ccc(-c2ncc(-c3ccccc3)o2)c2ccccc21,75
23,COc1ccc(C(=O)CN2C=CCC=C2c2nc(-c3ccc(Cl)cc3)cs2)cc1,72
24,O=C(NCc1cccnc1Oc1ccccc1)c1cccnc1,5
25,CCNC(=O)c1nc(-c2ccncc2)cs1,-21

row,Structure (SMILES),% Inhibition [%]
1,Cc1ccc(CN2C(=O)[C@@H]3CCCN3c3ccc(C(F)(F)F)cc32)cc1,-17
2,O=C(Nc1ccc(N2CCn3c(nc4cc(Cl)ccc43)C2)cc1)c1ccc(F)cc1,-6
3,Cc1cnccc1NCCNC1CCN(c2ccc3c(c2)CCC3)CC1,72
4,COc1ccc(CCc2nc(NC(=O)c3nc(C)sc3C)n[nH]2)cc1OC,65
5,COc1ccc2c(c1)CN(c1nnc(C3CC3)o1)CC2,7
6,Cn1ccc(NC(=O)C(=O)c2ccc(-c3ccccc3)cc2)n1,1
7,CCc1c(NC(=O)[C@@H](C)C2CC2)nnn1CCc1ccc(OC)cc1,-1
8,COc1cccc(NC(=O)N2CC(O)CC2C2CCCCC2)c1 (stereo not drawn),-3
9,CC(=O)Nc1cc2c(cc1NC(C)=O)N(C(C)=O)CC2,-15
10,COC1CCCC1NC(=O)Nc1ncc(Br)cc1C (stereo not drawn),74
11,CCOC[C@@H](O)CN(Cc1c(-c2ccccc2)noc1N1CCC(C)CC1)CC1CC1,-7
12,CC(C)(C)c1ccc(-c2ccc(C(=O)NCC3(O)CCOCC3)o2)cc1,0
13,O=c1c2ccccc2nnn1-c1ncc(C(F)(F)F)cc1Cl,-9
14,COc1cccc(CC(=O)N2CCc3nc(N4CCC(C)CC4)nc(Oc4ccccc4OC)c3C2)c1,45
15,Cc1ccc(CN(C)C2CCCCC2)o1,-18
16,CN(C)c1c(F)c(F)c2cc3c(C(C)(C)C)nn(C)c3nc2c1F,3
17,O=C1CCCc2nc3[nH]n(-c4ccccc4)c(=O)c3cc21,8
18,Cc1cc(C(=O)NCCCN2CCCC2=O)nn1C(F)F,-13
19,CCC(=O)N1CCc2sc(C(=O)NC3CCN(Cc4ccccc4)CC3)cc2C1,-5
20,Cc1nsc2ncc(C(=O)N3CCC(C)CC3)c(N3CCC(C(=O)Nc4cc(F)ccc4F)CC3)c12,60
21,O=C1NC(=O)C2(CCN(C(=O)C3CC4CCC3C4)CC2)N1 (stereo not drawn),-7
22,Cc1nc(Nc2ccc(F)cc2)nc2c1ncn2-c1ccc(F)cc1,-18
23,COc1ccc2ncc(=O)n(CCOc3ccccc3)c2c1,4
